Measurements from the OligoGym collection.

What follows are sequences tested against CYTH1 (assay: pooled miR-30 sensor sort-seq; sequence = guide strand). Details: shRNA.

Compared with TTTCATTAGCTACTTCTGCTAT, TTGCACTGACAATATCGCTGGG is higher in sensor-assay potency score (higher = more potent): -0.232 for the first, 0.116 for the second.

Going from TATTGCACTGACAATATCGCTG to TCGTTCTCTATTAAGAACTGGA, the sensor-assay potency score (higher = more potent) falls from -0.0444 to -0.271.

Compared with AACTTGGTCTTTATTGTCGGGG, TAGGAAACACTTGAGAACCAGG is lower in sensor-assay potency score (higher = more potent): -0.623 for the first, -0.778 for the second.

Each sequence was assayed against CYTH4 in the same assay as above. Details: shRNA.

Going from TTGTCGGTCAGGATGAACCAGC to TTGAGGTTGGCGAACTCGTGGC, the sensor-assay potency score (higher = more potent) rises from -0.768 to -0.377.

Compared with TTTCGGTGCCACTTGATCCTCT, TCCATGTTGAACTTCTTGCGCC is lower in sensor-assay potency score (higher = more potent): -0.308 for the first, -1.08 for the second.

Compared with TTCATGGACACAAAGCGCTCGA, TTGGATATAGCACCCATCCTGC is lower in sensor-assay potency score (higher = more potent): -0.11 for the first, -0.488 for the second.

Compared with TGTAACTCTTCCGTCTCCCCGC, TAGCAGGTGTCTGTGGACTGGA is lower in sensor-assay potency score (higher = more potent): -0.31 for the first, -0.452 for the second.

Going from TGATCCTCTGTAACTCTTCCGT to AAGGACAACACGTAGCAGGTGT, the sensor-assay potency score (higher = more potent) rises from -0.462 to 0.877.

Work on TTGAGCAGCCAACCCTCCCGGT yielded a sensor-assay potency score (higher = more potent) of -1.04.

These sequences were tested against CYorf15A in the same assay as above. Details: shRNA.

First: TCTGCTTTCTCTCTTAACCCAC
Second: TATCTTTTCCATTATTTGCTTT
The sensor-assay potency score (higher = more potent) of the first is higher: -0.243 for the first, -0.915 for the second.

Going from ATTTACAACATGGAGTTGCTGC to TTGGAGTTGATTATTAACTAAA, the sensor-assay potency score (higher = more potent) falls from -0.262 to -1.56.

Compared with TTCTTTGTTATAAAGTCACGGC, TTATTTGCTTTACAAAGTCTAG is lower in sensor-assay potency score (higher = more potent): -0.192 for the first, -0.983 for the second.

First: TTGCATTGTAAAGCTTGCTGAC
Second: AAGACTTTTTCTTTGTTCCTGT
The sensor-assay potency score (higher = more potent) of the first is lower: -0.311 for the first, 0.524 for the second.

Compared with TTGCTTTACAAAGTCTAGTAGG, TTGTGCATTTACAACATGGAGT is lower in sensor-assay potency score (higher = more potent): -0.465 for the first, -0.696 for the second.

Compared with TACAACATGGAGTTGCTGCTTT, TAAAGCTTGCTGACCAGACGGA is lower in sensor-assay potency score (higher = more potent): 0.408 for the first, 0.11 for the second.

Each sequence was assayed against DAGLA in the same assay as above. Details: shRNA.

Compared with TTGTTTTCTAAACTCTAAGAGC, TCTTCTTGATGTACTCAGCTGA is higher in sensor-assay potency score (higher = more potent): -0.925 for the first, 0.266 for the second.

First: ATTCTTGGCAGTGAGGTCGTTG
Second: TAGCGGAGCATCTCTTGTGAAT
The sensor-assay potency score (higher = more potent) of the first is higher: -0.825 for the first, -1.2 for the second.

First: TAGTTCTCCAGCACCTTGTTGA
Second: TATAGTTAGGTCGCTGGGGTGG
The sensor-assay potency score (higher = more potent) of the first is higher: -0.467 for the first, -0.742 for the second.

Going from TTTTACAGCAATATTAGTTTGG to TAAACATGTACAGCACTGCAGG, the sensor-assay potency score (higher = more potent) falls from 0.015 to -1.11.

Compared with TTTTCTAAACTCTAAGAGCCAC, TTGGCAGTGAGGTCGTTGCAGG is lower in sensor-assay potency score (higher = more potent): -0.539 for the first, -1.13 for the second.

For TTGTAGTTCTCCAGCACCTTGT, the sensor-assay potency score (higher = more potent) was -0.221.
